Test results as given in PubChem BioAssay (EPA / NIEHS).
Records with an inconclusive call do not appear. Calls of active or inactive are those of the source. The calls were made as follows, unless noted: active = hit-call score of the fitted dose curve at least 0.9, where 1 is the maximum; inactive = score below 0.9.

How the values were obtained:
[1] = target: human Retinoid X Receptor beta (RXRb), RXRB (gene 6257) (UniProt P28702); assay: ATG_RXRb_TRANS: Attagene TRANS-FACTORIAL HepG2 Assay for human Retinoid X Receptor beta (RXRb) (AID 2283013; active = hit-call score of the fitted dose curve at least 0.9, where 1 is the maximum)
Procedure, shortened: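 HepG2 cells transiently transfected with multiplexed reporter units driven by GAL4-UAS and exogenous chimeric NR-Gal4 proteins; treated 24 h. Reporter mRNA measured by RT-PCR, 6-FAM labelling and capillary electrophoresis; gain-of-signal fitted versus DMSO baseline.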

[2] = read-out: E-selectin (Homo sapiens) (UniProt P16581); assay: BSK_3C_Eselectin: BioMAP Diversity Plus: 3C Assay for Eselectin Biomarker Activity (AID 2283015); conditions: primary human endothelial cells (HUVEC); actives raise or lower the signal;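 also: cell surface E-selectin protein quantified by ELISA 24 h after dosing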
Procedure, shortened: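 HUVEC, 3C stimulation; compound exposure 24 h; E-selectin by ELISA; gain- or loss-of-signal fitted bidirectionally vs DMSO baseline.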

[3] = read-out: Interleukin-1 alpha (IL1a), IL1A (gene 3552); assay: BSK_BE3C_IL1a: BioMAP Diversity Plus: BE3C Assay for Interleukin-1 alpha (IL1a) Biomarker Activity (AID 2283016); conditions: primary human bronchial epithelial cells; actives raise or lower the signal
Procedure, shortened: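 Human primary bronchial epithelial cells (BE3C system) were dosed with compound and IL-1a measured by ELISA 24 h later. Activity was fitted bidirectionally against DMSO baseline; cytotoxicity was tracked in parallel cultures by SRB total-protein staining.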

[4] = read-out: Monocyte Chemoattractant Protein-1 (MCP1), CCL2 (gene 6347); assay: BSK_3C_MCP1: BioMAP Diversity Plus: 3C Assay for Monocyte Chemoattractant Protein-1 (MCP1) Biomarker Activity (AID 2283017); conditions: primary human endothelial cells (HUVEC); actives raise or lower the signal
Procedure, shortened: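 HUVEC, 3C system; 24 h chemical exposure; MCP-1 by ELISA; bidirectional curve fit vs DMSO baseline.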

[5] = read-out: Monocyte Chemoattractant Protein-1 (MCP1), CCL2 (gene 6347); assay: BSK_4H_MCP1: BioMAP Diversity Plus: 4H Assay for Monocyte Chemoattractant Protein-1 (MCP1) Biomarker Activity (AID 2283018); conditions: primary human endothelial cells (HUVEC); actives raise or lower the signal
Procedure, shortened: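 Human umbilical vein endothelial cells (4H system) dosed with chemical; MCP-1 measured by ELISA 24 h after dosing. Bidirectional curve fitting against DMSO negative control as baseline; parallel SRB total-protein staining tracks overt cytotoxicity.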

[6] = read-out: Human Leukocyte Antigen - DR isotype (HLADR), HLA-DRA (gene 3122); assay: BSK_3C_HLADR: BioMAP Diversity Plus: 3C Assay for Human Leukocyte Antigen - DR isotype (HLADR) Biomarker Activity (AID 2283019); conditions: primary human endothelial cells (HUVEC); actives raise or lower the signal
Procedure, shortened: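 HUVEC, 3C stimulation, 24 h post-dose; HLA-DR by ELISA; bidirectional curve fit vs DMSO baseline; gain or loss of signal scored.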

[7] = read-out: Interleukin-8 (IL8), CXCL8 (gene 3576); assay: BSK_3C_IL8: BioMAP Diversity Plus: 3C Assay for Interleukin-8 (IL8) Biomarker Activity (AID 2283020); conditions: primary human endothelial cells (HUVEC); actives raise or lower the signal
Procedure, shortened: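 Primary human umbilical vein endothelial cells (3C system) were exposed to test chemical for 24 h, then IL-8 was quantified by ELISA. Responses were fitted bidirectionally against DMSO vehicle as baseline.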

[8] = read-out: Monokine induced gamma interferon (MIG), CXCL9 (gene 4283); assay: BSK_3C_MIG: BioMAP Diversity Plus: 3C Assay for Monokine induced gamma interferon (MIG) Biomarker Activity (AID 2283021); conditions: primary human endothelial cells (HUVEC); actives raise or lower the signal
Procedure, shortened: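 Primary human umbilical vein endothelial cells in the 3C system were exposed to chemical for 24 h, after which MIG was quantified by ELISA. Activity was fitted bidirectionally against DMSO as negative control and baseline.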

[9] = BSK_3C_SRB: Viability Assessment in the BioMAP Diversity Plus: 3C Assay (AID 2283023); conditions: primary human endothelial cells (HUVEC);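 also: cells read 24 h after compound dosing; fitted both ways against DMSO so a hit may be signal rise or drop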
Procedure, shortened: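 HUVEC, 24 h post-dose; 10% TCA fix, 0.1% SRB stain, A560 nm. Bidirectional curve fit vs DMSO negative control.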

[10] = read-out: Matrix Metallopeptidase 1 (MMP1), MMP1 (gene 4312); assay: BSK_BE3C_MMP1: BioMAP Diversity Plus: BE3C Assay for Matrix Metallopeptidase 1 (MMP1) Biomarker Activity (AID 2283024); conditions: primary human bronchial epithelial cells; actives raise or lower the signal
Procedure, shortened: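 Primary human bronchial epithelial cells were dosed with test chemicals, and MMP1 levels were measured by ELISA 24 h later. Data were fitted bidirectionally against DMSO as the negative control and activity baseline.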

[11] = read-out: Pselectin, SELP (gene 6403); assay: BSK_4H_Pselectin: BioMAP Diversity Plus: 4H Assay for Pselectin Biomarker Activity (AID 2283026); conditions: primary human endothelial cells (HUVEC); actives raise or lower the signal
Procedure, shortened: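 Primary human umbilical vein endothelial cells were exposed to test chemical for 24 h, then cell-surface P-selectin was quantified by ELISA. Activity was fitted bidirectionally against DMSO as negative control and baseline.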

[12] = BSK_4H_SRB: Viability Assessment in the BioMAP Diversity Plus: 4H Assay (AID 2283027); conditions: primary human endothelial cells (HUVEC);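 also: cells exposed to compound for 24 h before staining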
Procedure, shortened: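 Human umbilical vein endothelial cells were dosed with chemical and, after 24 h, fixed with 10% TCA, stained with 0.1% sulforhodamine B, and read at 560 nm to give total protein as a cytotoxicity measure. Bidirectional fitting relative to DMSO control.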

[13] = BSK_BE3C_SRB: Viability Assessment in the BioMAP Diversity Plus: BE3C Assay (AID 2283028); conditions: primary human bronchial epithelial cells
Procedure, shortened: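 Primary human bronchial epithelium; chemical dosing, 24 h; 10% TCA fix, 0.1% SRB stain, A560; bidirectional fit vs DMSO baseline.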

[14] = read-out: Thrombomodulin, THBD (gene 7056); assay: BSK_3C_Thrombomodulin: BioMAP Diversity Plus: 3C Assay for Thrombomodulin Biomarker Activity (AID 2283029); conditions: primary human endothelial cells (HUVEC); actives raise or lower the signal
Procedure, shortened: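 Primary human umbilical vein endothelial cells (3C system) were exposed to chemical for 24 h, then thrombomodulin levels were measured by ELISA. Activity was fitted bidirectionally against the DMSO negative control as baseline.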

[15] = read-out: Urokinase-type plasminogen activator receptor (uPAR), PLAUR (gene 5329); assay: BSK_4H_uPAR: BioMAP Diversity Plus: 4H Assay for Urokinase-type plasminogen activator receptor (uPAR) Biomarker Activity (AID 2283030); conditions: primary human endothelial cells (HUVEC); actives raise or lower the signal
Procedure, shortened: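 HUVEC, 24 h post-dose; uPAR by ELISA; bidirectional fit vs DMSO baseline.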

[16] = read-out: Vascular endothelial growth factor receptor 2 (Homo sapiens) (UniProt P35968); assay: BSK_4H_VEGFRII: BioMAP Diversity Plus: 4H Assay for Vascular endothelial growth factor receptor 2 (VEGFR2) Biomarker Activity (AID 2283031); conditions: primary human endothelial cells (HUVEC); actives raise or lower the signal
Procedure, shortened: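 HUVEC (human primary), 4H system; 24 h post-dose; VEGFRII by ELISA; bidirectional curve fit vs DMSO baseline; gain or loss of signal scored.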

[17] = read-out: Human Leukocyte Antigen - DR isotype (HLADR), HLA-DRA (gene 3122); assay: BSK_BE3C_HLADR: BioMAP Diversity Plus: BE3C Assay for Human Leukocyte Antigen - DR isotype (HLADR) Biomarker Activity (AID 2283032); conditions: primary human bronchial epithelial cells; actives raise or lower the signal
Procedure, shortened: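 Human primary bronchial epithelial cells in the BE3C system were exposed to chemicals for 24 h, after which HLA-DR levels were quantified by ELISA. Activity was fitted bidirectionally, gain or loss of signal, against DMSO as negative control and baseline.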

[18] = target: human Vitamin D Receptor (VDR), VDR (gene 7421) (UniProt P11473); assay: ATG_VDR_TRANS: Attagene TRANS-FACTORIAL HepG2 Assay for human Vitamin D Receptor (VDR) (AID 2283022; active = hit-call score of the fitted dose curve at least 0.9, where 1 is the maximum)
Procedure, shortened: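 RT-PCR/capillary electrophoresis read-out of reporter mRNA induction in transiently transfected HepG2; 24 h dosing; chimeric NR-Gal4 (TRANS format); gain-of-signal fit against DMSO baseline.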

[19] = BSK_3C_Vis: BioMAP Diversity Plus: 3C Assay for Morphology Visualization (AID 2283025); conditions: primary human endothelial cells (HUVEC);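 also: fitted both ways so gain or loss versus DMSO counts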
Procedure, shortened: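 Human umbilical vein endothelial cells in the 3C system were imaged by light microscopy 24 h after chemical dosing to record cell morphology. Activity was fitted bidirectionally against DMSO as negative control and baseline; the endpoint serves as a background control.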

[20] = target: human Thyroid Receptor alpha (THRa1), THRA (gene 7067) (UniProt P10827); assay: ATG_THRa1_TRANS: Attagene TRANS-FACTORIAL HepG2 Assay for human Thyroid Receptor alpha (THRa1) (AID 2283014; active = hit-call score of the fitted dose curve at least 0.9, where 1 is the maximum)
Procedure, shortened: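 Transient HepG2 transfection, NR-Gal4 chimera driving GAL4-UAS reporters; 24 h compound exposure; total RNA, oligo(dT) RT, PCR, fluorescent primer extension, capillary electrophoresis. Upward direction vs DMSO control.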

Measured: AC50

human Vitamin D Receptor (VDR), VDR (gene 7421), sequence (P11473 whole entry, looked up, the tested form may be a part): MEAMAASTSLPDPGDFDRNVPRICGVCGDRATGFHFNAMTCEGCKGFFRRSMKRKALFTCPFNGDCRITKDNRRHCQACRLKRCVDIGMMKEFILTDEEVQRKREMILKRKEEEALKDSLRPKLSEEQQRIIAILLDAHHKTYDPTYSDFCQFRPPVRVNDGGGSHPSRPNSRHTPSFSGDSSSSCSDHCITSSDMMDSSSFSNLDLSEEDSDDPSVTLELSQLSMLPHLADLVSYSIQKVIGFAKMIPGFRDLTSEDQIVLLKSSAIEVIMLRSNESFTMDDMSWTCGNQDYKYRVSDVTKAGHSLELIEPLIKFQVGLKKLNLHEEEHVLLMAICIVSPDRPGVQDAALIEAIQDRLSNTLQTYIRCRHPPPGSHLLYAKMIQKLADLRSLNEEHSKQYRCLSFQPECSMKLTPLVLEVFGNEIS
E-selectin (Homo sapiens), sequence (P16581 whole entry, looked up): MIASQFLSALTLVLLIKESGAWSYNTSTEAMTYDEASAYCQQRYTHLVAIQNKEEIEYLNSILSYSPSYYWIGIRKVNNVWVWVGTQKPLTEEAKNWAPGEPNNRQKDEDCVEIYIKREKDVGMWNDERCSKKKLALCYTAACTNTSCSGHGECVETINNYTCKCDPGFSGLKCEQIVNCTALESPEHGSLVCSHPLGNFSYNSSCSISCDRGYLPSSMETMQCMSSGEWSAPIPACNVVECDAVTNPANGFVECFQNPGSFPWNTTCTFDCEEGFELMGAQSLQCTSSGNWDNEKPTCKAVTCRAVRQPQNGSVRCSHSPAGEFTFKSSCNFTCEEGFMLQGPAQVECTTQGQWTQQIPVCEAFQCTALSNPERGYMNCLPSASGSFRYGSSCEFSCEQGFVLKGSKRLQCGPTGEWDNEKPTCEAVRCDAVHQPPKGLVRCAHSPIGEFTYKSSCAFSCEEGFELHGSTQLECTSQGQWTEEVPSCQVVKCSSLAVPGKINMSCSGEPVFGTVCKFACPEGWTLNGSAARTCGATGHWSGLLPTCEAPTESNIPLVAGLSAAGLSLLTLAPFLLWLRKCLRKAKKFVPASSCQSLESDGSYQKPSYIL
human Retinoid X Receptor beta (RXRb), RXRB (gene 6257), sequence (P28702 whole entry, looked up, the tested form may be a part): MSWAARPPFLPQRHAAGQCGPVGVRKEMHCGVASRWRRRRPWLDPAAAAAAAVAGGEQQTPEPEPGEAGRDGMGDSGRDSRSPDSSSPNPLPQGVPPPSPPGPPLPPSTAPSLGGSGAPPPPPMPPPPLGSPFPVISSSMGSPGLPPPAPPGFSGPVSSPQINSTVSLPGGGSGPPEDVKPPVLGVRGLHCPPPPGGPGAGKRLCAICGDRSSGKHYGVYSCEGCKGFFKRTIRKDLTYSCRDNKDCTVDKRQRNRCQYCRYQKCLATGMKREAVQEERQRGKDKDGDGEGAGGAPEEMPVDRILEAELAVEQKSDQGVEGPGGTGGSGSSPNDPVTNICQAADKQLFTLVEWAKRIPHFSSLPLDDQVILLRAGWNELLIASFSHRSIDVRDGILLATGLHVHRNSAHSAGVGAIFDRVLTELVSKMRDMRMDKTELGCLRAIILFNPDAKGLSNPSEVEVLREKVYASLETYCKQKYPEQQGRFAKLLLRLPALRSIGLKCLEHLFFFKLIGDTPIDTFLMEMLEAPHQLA
human Thyroid Receptor alpha (THRa1), THRA (gene 7067), sequence (P10827 whole entry, looked up, the tested form may be a part): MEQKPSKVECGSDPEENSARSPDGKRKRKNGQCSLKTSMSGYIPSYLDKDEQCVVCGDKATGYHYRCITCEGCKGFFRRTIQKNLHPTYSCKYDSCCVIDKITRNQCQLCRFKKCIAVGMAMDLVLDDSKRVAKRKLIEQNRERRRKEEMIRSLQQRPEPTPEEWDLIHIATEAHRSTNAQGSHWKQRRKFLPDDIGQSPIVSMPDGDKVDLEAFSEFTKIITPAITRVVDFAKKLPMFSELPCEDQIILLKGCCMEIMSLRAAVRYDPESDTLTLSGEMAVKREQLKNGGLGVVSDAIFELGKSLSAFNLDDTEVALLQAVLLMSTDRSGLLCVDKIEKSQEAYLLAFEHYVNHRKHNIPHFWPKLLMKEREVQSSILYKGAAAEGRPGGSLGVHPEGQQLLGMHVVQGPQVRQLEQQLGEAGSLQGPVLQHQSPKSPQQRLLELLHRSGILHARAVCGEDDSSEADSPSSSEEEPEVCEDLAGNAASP

CCCC[C@H]1CN(CC2CCOCC2)C(=O)OC12CCN(C1(C)CCN(C(=O)c3c(C)ncnc3C)CC1)CC2
not listed: [18] | [19] | [20]
inactive: all other assays above

CC(=O)[C@@]1(O)CC[C@H]2[C@@H]3CCC4=CC(=O)CC[C@]4(C)[C@H]3CC[C@@]21C
active: [10] 8.47 µM | [15] 26.6 µM
not listed: [13] | [16] | [19] | [20]
inactive: all other assays above

C=CCCCCCCCCCCCC
active: [1] 59.1 µM
not listed: [19] | [20]
inactive: all other assays above

CC(C)c1cccc(C(C)C)c1
active: [1] 100 µM
not listed: [18] | [20]
inactive: all other assays above

O=C(Oc1ccccc1)c1cccc(C(=O)Oc2ccccc2)c1
not listed: [1] | [18] | [19]
inactive: all other assays above

c1ccc2occc2c1
not listed: [1] | [18] | [19]
inactive: all other assays above

C=CCc1ccc(OC)c(OC)c1
active: [1] 65.4 µM
not listed: [16] | [20]
inactive: all other assays above

CC(C)OC(=O)C(C)(C)Oc1ccc(C(=O)c2ccc(Cl)cc2)cc1
active: [1] 26.9 µM | [4] 30.2 µM | [5] 25.3 µM | [6] 14.2 µM | [7] 14.1 µM | [9] 14.8 µM | [10] 13.3 µM | [11] 32.8 µM
inactive: [2] | [3] | [8] | [18] | [12] | [13] | [15] | [17]
